Compounds without any hit were thinned out: in the full panel of roughly 83,000, 20% have a hit.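 Cell lines were cultured in 96-well plates, exposed to a single compound concentration, and assessed for percent growth 48 hours later.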 Unmarked numbers belong to inactive results. Activity calls are given as the source filed them. How the source made its calls: active means growth percent below 10; inactive means the rest.
system: SN12C renal; assay: NCI-60 one-dose screen, 48 h (100 = growth as untreated, 0 = no growth, -100 = all killed); details: 10 µM unless noted

Structure (SMILES) | growth
O=C(O)Cc1ccccn1 | 112%
CC(C)(C)CC1(C)NC(=O)NC1=O (centres undefined) | 110%
COc1cc(CC#N)c([N+](=O)[O-])cc1OC | 104%
CN(C)CCOC(=O)Nc1ccc(Cc2ccc(NC(=O)OCCN(C)C)cc2)cc1 | 97.5% [100 µM]
Cc1cc2nc(C)c(C)nc2cc1C | 115%
CCCCc1ccc2nc(NC(=O)OC)[nH]c2c1 | 34.5%
NCC(O)C(O)C(O)C(O)CO (centres undefined) | 96.2%
CCNc1ccc2ccccc2c1N=Nc1ccc(N=Nc2ccccc2)cc1 | 96%
O=Cc1ccc(O)c(O)c1 | 94.9%
CC(=O)C1C(=O)C(=O)N(c2cccc([N+](=O)[O-])c2)C1=O (centres undefined) | 101%
C1Cc2onc(-c3noc4c3CCC4)c2C1 | 96.2%
O=C(O)c1cc(I)ccc1O | 95.3%
C=CCS(C)(=O)=O | 98.1%
O=C(OCc1ccccc1)n1nnc2ccccc21 | 97%
CC(=O)N=c1ccc2nc3c(cc(N)c4ccccc43)oc-2c1 | -72.8% (active)
CN1CCCN(C(c2ccccc2)c2ccc(Cl)cc2)CC1 (centres undefined) | 101%
COc1ccc(/C=C\C(=O)/C=C/c2ccc(OC)cc2)cc1 | 90.3%
CCOC(=O)c1ccc(NC(C)=O)o1 | 95.1%
CCOC(=O)c1cc(Cl)c(O)c(Cl)c1 | 107%

Structure (SMILES) | growth
NNc1ncccn1 | 103%
CCCC1OC(c2ccco2)OCC1CC (centres undefined) | 98.4%
Cc1ccc(N2C(=O)c3cccc4c(N)c(S(=O)(=O)O)cc(c34)C2=O)cc1 | 105%
Clc1ncnc2nc[nH]c12 | 93.4%
C/C(=N\Nc1ccc([N+](=O)[O-])cc1[N+](=O)[O-])c1ccc(Br)cc1 | 96.2%
N#Cc1ccc(OC(=O)Nc2c(Cl)cc(Cl)cc2Cl)cc1 | 98.2%
Nc1ncnc2c1ncn2C1OC(CO)C2OC21 (centres undefined) | 95.7%
CN(C)c1ccc(/C=C/C(=O)c2ccc(NC(N)=O)cc2)cc1 | 93.3%
NC(=O)N1CCOCC1 | 109%
CN1C(=O)NC(c2ccc(Cl)cc2)(c2ccc(Cl)cc2)C1=O | 103%
Cc1ccc(C)c(CN(C)C)c1O | 115%
O=C(OCC1CCCO1)c1ccc([N+](=O)[O-])cc1 (centres undefined) | 95.3%
S=C(NCc1ccccc1)N1CCC(CCCC2CCN(C(=S)NCc3ccccc3)CC2)CC1 | 96.8%
N#Cc1ccc2nc[nH]c2c1 | 110%
O=S(=O)(O)c1cccc2cccnc12 | 103%
O=S(=O)(O)c1cccnc1 | 105%
S=CN1CCCCC1 | 103%
Cc1ccccc1CC(N)C(=O)O (centres undefined) | 105%

system: UO-31 renal; assay: as above; details: 10 µM unless noted

Structure (SMILES) | growth
O=C(O)Cc1ccccn1 | 95.1%
CC(C)(C)CC1(C)NC(=O)NC1=O (centres undefined) | 100%
COc1cc(CC#N)c([N+](=O)[O-])cc1OC | 96%
CN(C)CCOC(=O)Nc1ccc(Cc2ccc(NC(=O)OCCN(C)C)cc2)cc1 | 68.6% [100 µM]
Cc1cc2nc(C)c(C)nc2cc1C | 78.2%
CCCCc1ccc2nc(NC(=O)OC)[nH]c2c1 | 36.1%
NCC(O)C(O)C(O)C(O)CO (centres undefined) | 93.2%
CCNc1ccc2ccccc2c1N=Nc1ccc(N=Nc2ccccc2)cc1 | 71.1%
O=Cc1ccc(O)c(O)c1 | 84.2%
CC(=O)C1C(=O)C(=O)N(c2cccc([N+](=O)[O-])c2)C1=O (centres undefined) | 105%
C1Cc2onc(-c3noc4c3CCC4)c2C1 | 87.9%
O=C(O)c1cc(I)ccc1O | 90.7%
C=CCS(C)(=O)=O | 90.3%
O=C(OCc1ccccc1)n1nnc2ccccc21 | 94.9%
CC(=O)N=c1ccc2nc3c(cc(N)c4ccccc43)oc-2c1 | -43.9% (active)
CN1CCCN(C(c2ccccc2)c2ccc(Cl)cc2)CC1 (centres undefined) | 76.3%
COc1ccc(/C=C\C(=O)/C=C/c2ccc(OC)cc2)cc1 | 69.1%
CCOC(=O)c1ccc(NC(C)=O)o1 | 87.4%
CCOC(=O)c1cc(Cl)c(O)c(Cl)c1 | 92.3%

Structure (SMILES) | growth
NNc1ncccn1 | 83.5%
CCCC1OC(c2ccco2)OCC1CC (centres undefined) | 77.6%
Cc1ccc(N2C(=O)c3cccc4c(N)c(S(=O)(=O)O)cc(c34)C2=O)cc1 | 77.3%
Clc1ncnc2nc[nH]c12 | 77.2%
C/C(=N\Nc1ccc([N+](=O)[O-])cc1[N+](=O)[O-])c1ccc(Br)cc1 | 85%
N#Cc1ccc(OC(=O)Nc2c(Cl)cc(Cl)cc2Cl)cc1 | 83.1%
Nc1ncnc2c1ncn2C1OC(CO)C2OC21 (centres undefined) | 100%
CN(C)c1ccc(/C=C/C(=O)c2ccc(NC(N)=O)cc2)cc1 | 68.3%
NC(=O)N1CCOCC1 | 79.8%
CN1C(=O)NC(c2ccc(Cl)cc2)(c2ccc(Cl)cc2)C1=O | 61.5%
Cc1ccc(C)c(CN(C)C)c1O | 90.1%
O=C(OCC1CCCO1)c1ccc([N+](=O)[O-])cc1 (centres undefined) | 86.9%
S=C(NCc1ccccc1)N1CCC(CCCC2CCN(C(=S)NCc3ccccc3)CC2)CC1 | 84.4%
N#Cc1ccc2nc[nH]c2c1 | 91.4%
O=S(=O)(O)c1cccc2cccnc12 | 76.8%
O=S(=O)(O)c1cccnc1 | 109%
S=CN1CCCCC1 | 89.1%
Cc1ccccc1CC(N)C(=O)O (centres undefined) | 91.7%
